From PubChem BioAssay
KCNH2 WT inh – KCNH2 (human, wildtype) channel inhibition | Q12809 | U2OS, BacMam KCNH2, thallium flux FluxOr; hits give low values | activity change, % at 1.84 µM | actives 0.37% (n = 340,000) | AID 720551;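 active means maximum activity change below -70%; inconclusive means maximum activity change between -70% and -50%; inactive means maximum activity change above -50%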; further: on the % scale 0 is the no-effect control and ±100 the full control effect
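U2OS cells transduced with wild-type KCNH2 virus are loaded with FluxOr dye for 45 min, and thallium flux is measured in kinetic reads before and after stimulation buffer. Rate constants are normalized to DMSO controls.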
KCNH2 3.1 inh – KCNH2 3.1 (human) potassium channel inhibition; U2OS KCNH2 3.1, thallium flux FluxOr; hits give low values; activity change, % (tested at about 1.8 µM); actives 0.95% (n = 340,000); AID 720553;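 active means maximum activity change below -70%; inconclusive means maximum activity change from -70% to -50%; inactive means maximum activity change above -50%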;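 further: thallium influx rate constant from kinetic fluorescence after stimulation buffer; on the % scale 0 is the no-effect control and ±100 the full control effect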
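We transduce U2OS cells with the mutant 3.1 virus, culture them overnight, load FluxOr with Red40 quencher for 45 min, then add stimulation buffer and read kinetically for 2 min to derive a normalized rate constant.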
PLK1 PBD block – blocks phosphopeptide binding to human PLK1 polo-box domain. P53350. Plk1 PBD binding of FITC phosphopeptide, fluorescence polarization. Potency, µM, inactives show max response, negative = inhibition, actives largely listed as inhibitors. actives 2.8% (n = 360,000); further: potency means the concentration at half of the fitted maximal effect; series mostly up to about 57 µM; on the % scale 0 is the no-effect control and ±100 the full control effect; nearly all actives have a fitted effect of over 65% in size
MBNL1 CUG block – inhibitors of human MBNL1 binding to CUG repeat RNA; Q9NR56; Potency, µM (doses to about 57.5 µM), without a hit: at the top dose activity change, negative = inhibition, hits mostly inhibitors; TR-FRET MBNL1-His/biotin-(CUG)12 binding, 665/545 ratio; actives 0.036% (n = 280,000); active means well fitted inhibition curve with a large enough effect in the signal ratio, with a control signal flat, not every such curve was filed as active; inconclusive means small, poorly fitted or top-dose-only effect, or effect the other way, or a change in a side signal; inactive means no such curve, though single readings can be large or run the other way; the % refers to the signal ratio; further: potency means the concentration at half of the fitted maximal effect; on the % scale 0 is the no-effect control and ±100 the full control effect
Target sequence (Q9NR56 whole entry, looked up): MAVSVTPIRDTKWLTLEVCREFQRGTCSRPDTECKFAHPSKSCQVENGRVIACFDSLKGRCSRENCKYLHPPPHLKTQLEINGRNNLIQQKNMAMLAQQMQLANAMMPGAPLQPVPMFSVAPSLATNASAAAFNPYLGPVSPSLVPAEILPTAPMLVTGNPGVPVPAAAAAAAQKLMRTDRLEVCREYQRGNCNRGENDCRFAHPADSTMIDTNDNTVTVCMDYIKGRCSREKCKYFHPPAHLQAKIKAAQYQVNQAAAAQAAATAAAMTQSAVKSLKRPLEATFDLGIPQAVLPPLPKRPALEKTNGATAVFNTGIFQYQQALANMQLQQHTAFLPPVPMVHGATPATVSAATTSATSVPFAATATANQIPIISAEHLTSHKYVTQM
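Inhibition of protein-RNA binding appears as loss of TR-FRET between terbium anti-His antibody on MBNL1-His and streptavidin-XL665 on biotin-(CUG)12. Activity is normalized to buffer-only and uninhibited-complex controls.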
VDR inhibitor – vitamin D3 receptor (human) inhibition. P11473. VDR-SRC2-3 peptide fluorescence polarization, 2 h. Potency, µM, without a hit: max response, negative = inhibition, usual class: inhibitors. actives 0.93% (n = 400,000); further: potency means the concentration at half of the fitted maximal effect; on the % scale 0 is the no-effect control and ±100 the full control effect
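After 23 nl compound addition and a short centrifugation, plates sat for 2 hours at ambient temperature; polarization of fluorescence then indicated loss of VDR binding to peptide SRC2-3.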
CBFb RUNX1 block – CBF-beta/RUNX1 interaction disruption; Q01196+Q13951; AlphaScreen CBFb-His/RUNX1-biotin binding, biochemical; Potency, µM (highest dose often 59.8 µM), for the others: at the highest dose activity, negative = inhibition, usual class: inhibitors; 230,000 tested, under 10 active; AID 1477; further: % of control where 0% means no effect
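Bead-based AlphaScreen assay; binding partners His-tagged CBF-beta and biotinylated RUNX1 at 30 nM each. Compound exposure 15 min after a 20-min protein preincubation; bead step 90 min; all steps at room temperature.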
* = called active by the depositor. Hits are enriched below; roughly 3.8% of the tested compounds scored in any of these assays. Unless noted, the call rests on the fitted dose curve; in most records, active means well fitted curve in the direction sought with a large enough effect; inconclusive means small, poorly fitted or top-dose-only effect, or another doubt; inactive means no such curve, though single readings can be large; an effect the other way counts as inactive or inconclusive.

CC(C)n1c(SCCCc2ccccc2)nc2c1c(=O)[nH]c(=O)n2C was read as KCNH2 WT inh 0, KCNH2 3.1 inh -1, PLK1 PBD block 9.5µM*, MBNL1 CUG block 3%, VDR inhibitor inconclusive and CBFb RUNX1 block 0%.
Screening COc1ccc2[nH]c3c(=O)n(CCCC(=O)NC4CCC(C)CC4)c(=S)[nH]c3c2c1 (centres undefined) returned KCNH2 WT inh 5, KCNH2 3.1 inh -21, PLK1 PBD block -3%, MBNL1 CUG block 0% and VDR inhibitor 15%.
`O=C(NCc1ccccc1Cl)c1ccc(-n2cnc3cccnc32)cc1` gave VDR inhibitor 6%.
COC(=O)NC(=S)Nc1ccc(Oc2ccc(Cl)cc2Cl)c(Cl)c1 was read as KCNH2 WT inh 2, KCNH2 3.1 inh -1, PLK1 PBD block 3µM*, MBNL1 CUG block -3%, VDR inhibitor 0% and CBFb RUNX1 block 0%.
N#Cc1cccc(S(=O)(=O)N2CCN(S(=O)(=O)c3ccc4c(c3)OCCO4)CC2)c1 was read as VDR inhibitor 7%.
For O=C(Nc1ccc(Cl)c(Cl)c1)N(Cc1c[nH]c2ccccc12)C1CCCCC1 the results were VDR inhibitor -12%.
Screening CCOC(=O)c1c(NC(=O)/C=C/C(=O)O)sc(C)c1-c1ccc(C(C)(C)C)cc1 returned KCNH2 WT inh 2, KCNH2 3.1 inh -10, PLK1 PBD block 21µM*, MBNL1 CUG block 3%, VDR inhibitor 20µM* and CBFb RUNX1 block -30%.
For O=C(O)c1ccccc1NS(=O)(=O)c1cccc(-n2sc3ccccc3c2=O)c1 the results were KCNH2 WT inh 12, KCNH2 3.1 inh 18, PLK1 PBD block 3.4µM*, MBNL1 CUG block 2% and VDR inhibitor 10µM*.
Screening O=C(NCC1CCCO1)C(C(=O)c1ccccc1)n1ccccc1=O (centres undefined) returned KCNH2 WT inh -15, KCNH2 3.1 inh 4, PLK1 PBD block -4%, MBNL1 CUG block -12%, VDR inhibitor -12% and CBFb RUNX1 block -7%.
`COc1ccc(NC(=O)CCN2C(=O)[C@@H]3[C@H](C2=O)[C@H]2C=C[C@@H]3C2)cc1` gave KCNH2 WT inh -6, KCNH2 3.1 inh -21, PLK1 PBD block 27µM*, MBNL1 CUG block -1%, VDR inhibitor -24% and CBFb RUNX1 block 9%.
`CN(C)c1ccc(CNC(=O)CCCN2C(=O)CCn3nc(-c4cn(C)c5ccccc45)cc32)cc1` gave VDR inhibitor 1%.
`O=C(NC1CCCc2ccccc21)C1CCN(c2nnc(-n3cccc3)s2)CC1` (centres undefined) gave KCNH2 WT inh -4, KCNH2 3.1 inh -79*, PLK1 PBD block -1%, MBNL1 CUG block -2%, VDR inhibitor inconclusive and CBFb RUNX1 block -11%.
`O=C(N/N=C/C=C/c1ccco1)c1ccncc1` gave KCNH2 WT inh -3, KCNH2 3.1 inh 4, PLK1 PBD block -3%, MBNL1 CUG block inconclusive, VDR inhibitor inconclusive and CBFb RUNX1 block -6%.
Screening OCC1(CCc2ccccc2)CCN(Cc2cc(F)ccc2-n2cccn2)CC1 returned KCNH2 WT inh -28, KCNH2 3.1 inh -99*, PLK1 PBD block -4%, MBNL1 CUG block 13%, VDR inhibitor inconclusive and CBFb RUNX1 block -3%.
COc1ccc(NC(=O)CC(C)NCCCN2CCCC2=O)cc1 (centres undefined) was read as KCNH2 WT inh -333*, KCNH2 3.1 inh 7, PLK1 PBD block 4%, MBNL1 CUG block -2% and VDR inhibitor 3%.
O=C(CCl)Nc1sccc1C(=O)c1ccccc1 was read as KCNH2 WT inh -10, KCNH2 3.1 inh 2, PLK1 PBD block -20% and VDR inhibitor 4%.
`COc1cc(-c2nn3c(-c4ccccc4)nnc3s2)cc(OC)c1OC` gave KCNH2 WT inh -10, KCNH2 3.1 inh 24, PLK1 PBD block -7%, MBNL1 CUG block -7%, VDR inhibitor 1% and CBFb RUNX1 block 1%.
`NC(N)=NCC1COc2ccccc2O1` (centres undefined) gave VDR inhibitor 15%.
`Cc1ccc(C(OCC(O)CNCc2ccc(F)cc2)c2ccccc2)cc1` (centres undefined) gave KCNH2 WT inh -79*, KCNH2 3.1 inh -106*, PLK1 PBD block inconclusive, MBNL1 CUG block -5% and VDR inhibitor -3%.
For COc1cccc(OCC(O)CN2CCN(c3ccc(Cl)cc3)CC2)c1 (centres undefined) the results were KCNH2 WT inh 35, KCNH2 3.1 inh -34, PLK1 PBD block -8%, MBNL1 CUG block 4%, VDR inhibitor 7% and CBFb RUNX1 block inconclusive.
`O=C(CCN1CCOCC1)c1ccc2c(c1)OCCO2` gave KCNH2 WT inh -1, KCNH2 3.1 inh -4, PLK1 PBD block inconclusive, MBNL1 CUG block 7%, VDR inhibitor 56µM* and CBFb RUNX1 block -1%.
CCOc1ccccc1C1c2[nH]c3ccccc3c2C[C@H]2C(=O)N(C3CCN(Cc4ccccc4)CC3)CC(=O)N12 (some centres undefined) was read as KCNH2 WT inh -94*, KCNH2 3.1 inh -102*, PLK1 PBD block -10%, MBNL1 CUG block -7% and VDR inhibitor -20%.
CCOC(=O)Cn1c(=O)n(C2CCCCC2)c2nc(-c3ccc(CC)cc3)nc(C(N)=O)c21 was read as VDR inhibitor -2%.
For COc1cc(CN2CCCC(C)C2)ccc1OCc1ccccc1 (centres undefined) the results were KCNH2 WT inh 31, KCNH2 3.1 inh -85*, PLK1 PBD block 7%, MBNL1 CUG block -5% and VDR inhibitor -9%.
O=[N+]([O-])c1cccc(S(=O)(=O)N2CCN(c3nc(-c4ccccc4)nc4ccccc34)CC2)c1 was read as VDR inhibitor 1%.
Screening COC(=O)Cc1csc(NC(=O)CSc2nnc3ccccn23)n1 returned KCNH2 3.1 inh -12, PLK1 PBD block 17µM*, VDR inhibitor inconclusive and CBFb RUNX1 block 8%.
Screening O=C1C(=Cc2cccc(Cl)c2)CCc2ccccc21 returned PLK1 PBD block 0%.
For CCCn1c(SCc2ccc(Cl)cc2)nc2c1c(=O)[nH]c(=O)n2C the results were KCNH2 WT inh 12, KCNH2 3.1 inh -3, PLK1 PBD block 21µM*, MBNL1 CUG block -1%, VDR inhibitor -22% and CBFb RUNX1 block 3%.
